PI4K2A inh: inhibitors of human PI4K2A; actives 0.13% (n = 420,000); Q9BTU6; purified PI4K2A, ADP-Glo luminescence, 1 h; stronger effect = lower value; activity change, negative = inhibition, % at 76.9 µM; in the data active = activity change below about -50%; inconclusive = mostly about -30% to -49%;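 note: -100% = wells without enzyme as full effect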
Target sequence (Q9BTU6 whole entry, looked up): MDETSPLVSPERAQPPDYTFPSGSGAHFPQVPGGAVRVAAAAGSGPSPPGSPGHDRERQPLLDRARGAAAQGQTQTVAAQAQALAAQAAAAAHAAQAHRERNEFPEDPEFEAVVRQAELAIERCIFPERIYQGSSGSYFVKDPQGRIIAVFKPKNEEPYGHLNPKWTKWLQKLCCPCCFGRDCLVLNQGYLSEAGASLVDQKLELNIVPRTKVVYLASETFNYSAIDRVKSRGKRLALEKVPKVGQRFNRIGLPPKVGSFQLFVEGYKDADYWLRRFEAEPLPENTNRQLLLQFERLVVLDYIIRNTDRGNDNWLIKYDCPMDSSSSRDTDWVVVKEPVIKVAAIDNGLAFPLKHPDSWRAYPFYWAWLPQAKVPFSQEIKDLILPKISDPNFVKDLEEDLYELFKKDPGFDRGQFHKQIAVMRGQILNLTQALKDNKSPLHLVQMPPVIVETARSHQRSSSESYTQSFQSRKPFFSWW
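ADP-Glo luminescence measured ADP generated by PI4K2A enzyme (4 ug/mL before mixing) with 1.2 mM PI substrate (pre-mix) and 300 microM ATP (pre-mix). Tris pH7.5 buffer with MgCl2, Triton X-100; 1 h reaction at ambient temperature.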
PI5P4Ka inh: PI5P4K alpha (human) kinase inhibition | PI5P4Kalpha enzyme, ADP-Glo luminescence, 60 min; stronger effect = lower value | P48426 | max response, % | actives 1.2% (n = 330,000); active = max response of -50% or lower; inconclusive = between -30% and -50%; inactive = -30% or higher; note: value at the top dose of about 77 µM; % is set by controls: 0 for no effect and ±100 for the full control effect
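Reactions run in 0.038 M HEPES pH 7.4, 0.28 mM EGTA, 0.1% CHAPS and 5% DMSO, with PI5P4Kalpha, substrate, compound and 5 microM ATP final, one hour at room temperature. Readout is ADP-Glo luminescence.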
DRD3 agonist: D3 dopamine receptor (human) agonism; max activation, %; D3R DiscoveRx beta-arrestin cells, luminescence, 90 min; AID 652048; actives 0.58% (n = 410,000); in the data active = max activation above about 30%; note: 0% is about no effect
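Agonist mode: compounds and dopamine controls were applied to plated cells for 90 min at 37 degrees C after an overnight attachment at 1500 cells/well. Luminescent read-out followed 30 - 60 minutes at room temperature with DiscoveRx detection reagent.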
D3 antag: antagonists of human D3 dopamine receptor | P35462 | D3R cells, DiscoveRx beta-arrestin luminescence, antagonist mode; stronger effect = lower value | max response, negative = inhibition, % | actives 2.5% (n = 360,000) | AID 652054; in the data active = max response below about -50%; inconclusive = no clear call, values can overlap the other calls; note: % is set by controls: 0 for no effect and ±100 for the full control effect
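Cells plated overnight at 1500 cells/well, then exposed to library compounds with dopamine controls for 90 minutes at 37 degrees C. DiscoveRx reagent added for 30–60 minutes at room temperature; luminescence read, quantitative HTS format.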
LDHA inh: blocks human lactate dehydrogenase A; actives 0.15% (n = 480,000); P00338; purified LDHA, NADH/diaphorase-resazurin fluorescence; stronger effect = lower value; activity change, % (values are at about 110 or 230 µM); in the data active = activity change below about -30%; inconclusive = mostly about -25% to -30%;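 note: plate controls were DMSO wells for no effect and wells without enzyme for full effect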
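Remaining NADH was detected by diaphorase (0.133 mg/mL) converting 37 µM resazurin to fluorescent resorufin, read at 0 and 20 minutes. The preceding 5-minute room-temperature reaction used 2 nM LDHA, 0.2 mM sodium pyruvate and 0.06 mM NADH at pH 7.4.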
An asterisk follows results filed as active; ? = inconclusive; / = no result shown. Shown are actives, neighbours in structure and some others; about 3.3% of the full set was active somewhere.

SMILES | PI4K2A inh | PI5P4Ka inh | DRD3 agonist | D3 antag | LDHA inh
COc1ccc(OCCCN2CCCCCC2)cc1 | 1 | 0 | -4 | -64* | -4
CCCCC(=O)N(C)c1c(C)nc2ccc(C(=O)N(C)CCN(C)C)cn12 | -1 | 1 | -9 | 0 | -1
CCNC(=S)N/N=C(/C)c1cc(Cl)ccc1Cl | / | / | / | / | -10
CCOC(=O)C1CCN(Cc2ccc(OC)cc2OC)CC1 | 3 | / | -11 | -6 | -22
COc1ccccc1C(NC(C)=O)c1cc(Cl)c2cccnc2c1O (configuration not stated) | 4 | 4 | 3 | -54* | 19
COc1ccc2[nH]c(=O)c(CN(Cc3ccco3)C(=O)c3ccccc3)cc2c1 | -17 | -4 | -8 | -88* | 3
COc1ccc(C(=O)CSc2nnc3c(=O)n(-c4ccccc4OC)ccn23)cc1OC | / | / | / | / | 3
O=C(O)c1cn(-c2ccccc2)nc1-c1ccc(Cl)cc1 | 9 | / | 9 | -54* | -2
Cn1c(=O)c2c(ncn2CC(=O)Nc2ccc(C(C)(C)C)cc2)n(C)c1=O | / | / | / | / | -1
CC1CCN(CCc2nc3cc(NC(=O)NC4CCCCC4)ccc3n2C)CC1 | 2 | / | -28 | -86* | -2
O=C(Oc1c(CN2CCOCC2)cc(Cl)c2cccnc12)c1cccs1 | -3 | -2 | -19 | -63* | 9
CC(O)C(NS(=O)(=O)c1ccc(Cl)cc1)C(=O)OCC(=O)c1ccc2c(c1)NC(=O)CO2 (configuration not stated) | 4 | 1 | -5 | 4 | -10
CCOC(=O)C1=C(C)NC2=C(C(=O)CC(c3cccs3)C2)C1c1cccs1 (configuration not stated) | -13 | -2 | -7 | -82* | -3
CCC(c1nnnn1-c1ccc(OC)cc1)N1CCN(C/C=C/c2ccccc2)CC1 (configuration not stated) | 4 | 3 | -4 | -57* | -1
COc1ccc(CCNC(=O)C2CC(c3cc(C(F)(F)F)cc(C(F)(F)F)c3)=NO2)cc1 (configuration not stated) | -5 | 12 | 33* | 5 | 3
Cc1cc(NC(=O)Nc2cccc(Cl)c2)no1 | 0 | -2 | 1 | -3 | -5
Cc1ccc(Nc2nc(-c3cnc(N4CCN(C)CC4)nc3C)cc(=O)[nH]2)cc1 | / | / | / | / | 4
CN[C@@H]1[C@@H](O[C@H]2O[C@H](CO)[C@@H](N)[C@H](O)[C@H]2O)O[C@H]2C[C@@H](N)[C@@H](O[C@H]3[C@H](O)[C@@H](O)[C@H](N)C[C@@H]3N)O[C@@H]2[C@@H]1O | / | / | 5 | / | /
O=C(NCCc1ccccc1)NC(C(=O)N1CCc2ccccc21)c1ccccc1 (configuration not stated) | / | / | / | / | 1
CCOC(=O)c1cccc(OC(=O)c2ccccc2)c1 | / | / | / | / | 2
COc1ccc(CCNC2CCC(c3ccccc3)CC2)cc1 (configuration not stated) | -2 | 0 | -8 | -65* | 0
CCc1ccccc1OCCCCN1CCCC1 | 13 | -5 | 0 | ? | -22
COCCCNC(=O)c1ccc(N2CCCC2)c(NS(=O)(=O)c2ccc(C)cc2)c1 | -3 | / | 1 | -20 | 4
O=C(O)CCN1CCc2ccccc2C1c1ccncc1 (configuration not stated) | 0 | -3 | -4 | -58* | -1
Cc1cc(C(=O)Cn2ncc(Cl)c(Cl)c2=O)c(C)n1CC(F)(F)F | -15 | -56* | -9 | -59* | 2
SMILES | PI4K2A inh | PI5P4Ka inh | DRD3 agonist | D3 antag | LDHA inh
O=c1cc(CN2CCN(c3ccccc3F)CC2)c2cc3c(cc2o1)CCCC3 | 6 | / | -29 | -62* | -2
O=C(O)c1cn(-c2ccccc2)nc1C(=O)O | -5 | -52* | 2 | -3 | -1
CCN(CC)CCCNc1oc(-c2ccccc2[N+](=O)[O-])nc1C#N | 5 | 2 | 6 | -56* | 4
CCC(C(=O)Nc1ccccc1)n1cnc2c1c(=O)n(C)c(=O)n2C (configuration not stated) | / | / | / | / | 3
O=C(NCCc1c[nH]c2ccccc12)C1CCN(c2nc(Cl)nc3nc[nH]c23)CC1 | / | / | / | / | 0
CC(=O)c1ccc(Sc2nnnn2-c2ccccc2)c([N+](=O)[O-])c1 | 23 | -6 | 1 | 9 | -1
CCOC(=O)c1oc2cc(OCc3ccc(OC)cc3)ccc2c(=O)c1-c1ccc(OC)c(OC)c1 | / | / | / | / | 3
O=c1[nH]c(/C=C\c2cccc(F)c2)nc(O)c1[N+](=O)[O-] | -17 | -55* | -10 | -25 | -9
c1ccc(Nc2nc(N3CCOCC3)nc(N3CCOCC3)n2)cc1 | 2 | -7 | -4 | ? | -4
Clc1ccc(OCCN2CCCCC2)c(Cl)c1 | 2 | / | -32 | -176* | -15
CC(=O)c1ccc(OC2(C)CCN(Cc3ccc(OC(F)(F)F)cc3)C2)cc1 (configuration not stated) | -3 | 3 | -13 | -12 | -3
CCCc1ccc(C(=O)NCc2ccccn2)cc1 | / | / | / | / | 0
CCCSc1nnc(NC(=O)CSc2nc3[nH]c(=O)cc(O)c3s2)s1 | 0 | -72* | 3 | 1 | 1
COc1cc(N)c2ncccc2c1Br | -52* | 1 | -5 | -6 | 35
O=C(NCc1ccccc1)C1c2ccccc2OCC(=O)N1Cc1cccnc1 (configuration not stated) | -2 | 1 | -5 | -61* | -3
COc1ccc(NC(=S)N2CCCN(Cc3cccc(Cl)c3)C2)cc1 | 2 | -3 | -13 | -80* | -4
CC(=O)N1CCN(c2nc(C)c3c(c2C#N)CCCC3)CC1 | / | / | / | / | 6
OCCC1CN(Cc2cc3c(cc2Cl)OCO3)CCN1Cc1ccccc1 (configuration not stated) | 2 | 1 | -24 | -53* | 2
CC(/C=C1\SC(=S)N(c2ccc(C(=O)O)cc2)C1=O)=C\c1ccccc1 | -6 | -57* | 5 | 6 | -7
CCOc1cccc2cc(C(=O)Nc3ccccc3C(C)(C)C)c(=O)oc12 | / | / | / | / | 0
COCCNCc1ccc(-c2cccc(C(F)(F)F)c2)o1 | / | / | / | / | 7
O=C(Nc1cccc(Cl)c1)NC1CC2CCC(C1)N2Cc1ccco1 (configuration not stated) | -3 | 0 | -2 | -67* | -1
CC(C)=CCc1cc(-c2oc3cc(O)cc(O)c3c(=O)c2O)ccc1O | 4 | -55* | -5 | -10 | 5
O=C(O)CCCCCN1C(=O)c2ccc(C(=O)O)cc2C1=O | 0 | / | 1 | -14 | -1
CN1CCc2c(sc(/N=C/c3c[nH]c4ccccc34)c2C#N)C1 | -1 | -15 | -8 | ? | 4
O=C(CN1C(=O)c2cccnc2Sc2ccccc21)N1CCN(C2CCCCC2)CC1 | / | / | / | / | 5
CCCCCCCCN1C(=O)[C@@H](CC(=O)N2CCCC2)C[C@@]2(C(=O)OC)C1=C[C@H](C(C)C)O[C@@H]2C1CC1 | -5 | / | / | / | /
O=C1Nc2ccc(F)cc2C12Nc1ccccc1-c1nnc(SCc3ccccc3F)nc1O2 (configuration not stated) | -1 | / | -28 | -51* | 10

Screening data (PubChem)
